This is an account of results in PubChem BioAssay (EPA / NIEHS).

Experiment [1] in a line: APR_HepG2_CellCycleArrest_24hr: Apredica 24-hour HepG2 Assay for Cell Cycle Arrest (AID 2282905).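 Also: cell cycle arrest scored as ratio of 2N to 4N nuclear DNA content.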 The following applies: imaging, actives raise or lower the signal. In outline:
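Compounds at 0.39–200 uM (0.5% DMSO) for 24 h, then fixed and Hoechst 33342 stained. Cell-cycle analysis of nuclear DNA content by high-content imaging, fitted bidirectionally versus DMSO.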

Experiment [2] can be described thus: APR_HepG2_NuclearSize_24hr: Apredica 24-hour HepG2 Assay for Nuclear Size (AID 2282907). The following applies: high-content imaging, actives raise or lower the signal. The gist of the method:
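HepG2 cells exposed 24 h to compounds at 0.39–200 uM (0.5% DMSO), fixed, Hoechst 33342 stained and imaged at 20x; nuclear diameter measured by automated image analysis, fitted bidirectionally against DMSO controls.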

Experiment [3] in a line: APR_HepG2_CellLoss_24hr: Apredica 24-hour HepG2 Assay for Cell Loss (AID 2282908).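 As to AC50: fit in both directions so a hit may be cell loss or gain.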 The following applies: high-content imaging. In outline: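 HepG2 cells exposed 24 hr to 0.39–200 uM compound in duplicate at 0.5% v/v final DMSO. Cells fixed in 3.7% formaldehyde and Hoechst 33342-stained. Cell number came from nuclear imaging at 20x. Bidirectional fit versus DMSO.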
A short description of experiment [4]: APR_HepG2_MicrotubuleCSK_24hr: Apredica 24-hour HepG2 Assay for Microtubule CSK Stabilty (AID 2282909). The settings on record: HepG2 microtubule cytoskeleton imaging, actives raise or lower the signal. In outline:
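HepG2 cells were treated 24 hr with compound at 0.39–200 uM in duplicate (0.5% DMSO final), then fixed and permeabilized. Alpha-tubulin immunofluorescence was imaged by high-content microscopy, with bidirectional fitting against DMSO and taxol as positive control.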

A short description of experiment [5]: APR_HepG2_MitoticArrest_24hr: Apredica 24-hour HepG2 Assay for Mitotic Arrest (AID 2282910). The following applies: high-content imaging, actives raise or lower the signal. In outline:
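Compounds are dosed onto HepG2 cells across ten concentrations up to 200 uM for 24 hr. Cells are then fixed in 3.7% formaldehyde, permeabilised, and labelled for phospho-histone H3 and nuclei; images are scored by cell cycle analysis and fitted bidirectionally relative to DMSO.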

A short description of experiment [6]: APR_HepG2_MitoMembPot_24hr: Apredica 24-hour HepG2 Assay for Mitochondrial Membrane Potential (AID 2282911). The settings on record: imaging, actives raise or lower the signal. In outline:
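HepG2 cells exposed 24 h to 0.39–200 uM compounds in duplicate, 0.5% v/v DMSO final. MitoTracker Red CMXRos 250 nM loaded 30 min before formaldehyde fixation; high-content imaging at 20x, bidirectional fit versus DMSO.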

The nature of experiment [7]: APR_HepG2_MitoMass_24hr: Apredica 24-hour HepG2 Assay for Mitochondrial Mass (AID 2282912). The following applies: high-content imaging, actives raise or lower the signal. The gist of the method: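 HepG2 cells exposed 24 hr to 0.39–200 uM compound, 0.5% v/v DMSO, in duplicate. Stained before fixation with 250 nM MitoTracker Red CMXRos for 30 min, then imaged at 20x with Hoechst nuclei. Fitted in both directions against DMSO.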

A short description of experiment [8]: APR_HepG2_CellCycleArrest_72hr: Apredica 72-hour HepG2 Assay for Cell Cycle Arrest (AID 2282914). The settings on record: high-content imaging, actives raise or lower the signal. In outline: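 HepG2 cells exposed 72 h in duplicate to 0.39–200 uM compound, 0.5% DMSO final. Formaldehyde-fixed, Hoechst 33342-stained nuclei imaged at 20x, six fields per well; DNA content per valid cell quantified by cell-cycle image analysis, bidirectional fit versus DMSO.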

Experiment [9] can be described thus: APR_HepG2_CellLoss_72hr: Apredica 72-hour HepG2 Assay for Cell Loss (AID 2282915). The settings on record: high-content imaging. The gist of the method:
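Cell number comes from Hoechst 33342-labelled nuclei, imaged at 20x after 3.7% formaldehyde fixation. Dosing was 0.39–200 uM, ten concentrations in duplicate, 0.5% DMSO final, for 72 h. Bidirectional fit relative to DMSO baseline.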

Experiment [10] in a line: APR_HepG2_p53Act_24hr: Apredica 24-hour HepG2 Assay for p53 Activation (AID 2282913).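 Also: p53 protein immunofluorescence averaged per cell in HepG2 with Hoechst nuclei.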 The following applies: high-content imaging, actives raise or lower the signal. The gist of the method:
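HepG2 cells exposed 24 h to compounds at 0.39–200 uM in duplicate, 0.5% v/v DMSO final; fixed, permeabilized, stained with anti-p53 antibody and Hoechst 33342; fluorescence imaging; bidirectional curve fit versus DMSO.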

SMILES strings stand for the structures. Active and inactive are the calls of the source. The calls were made as follows: active = hit-call score of the fitted dose curve at least 0.9, where 1 is the maximum; inactive = score below 0.9.

Turning to `CC(C)O.CC(C)O.OCCN(CCO)CCO.OCCN(CCO)CCO.[Ti]`, the compound was classed as inactive in experiment [1], in experiment [2], in experiment [3], in experiment [4], in experiment [5] and in [6]. For the same compound, the result in experiment [7], in [8] and in experiment [9] was inactive.
`Clc1cccc(Cl)c1Cl`: the result in [1], in experiment [2], in experiment [3], in experiment [4], in experiment [5] and in experiment [6] was inactive. The compound was classed as inactive in [7], in experiment [8] and in experiment [9].
`Oc1cc(Cl)c(Cl)cc1Cl`: the AC50 in experiment [1] was 35.7 µM (active); in experiment [3], 27.7 µM (active); in [4], 41.8 µM (active); in experiment [5], 38.6 µM (active); in experiment [7] it was 46.7 µM (active); in experiment [9], 44.6 µM (active). Moreover, the outcome in [2], in experiment [6] and in experiment [8] was inactive.
Consider `CC(C)(C)c1ccccc1O`, for which the call in [1], in experiment [2], in experiment [3], in [4], in experiment [5] and in experiment [6] was inactive. For the same compound, the call in [7], in [8] and in experiment [9] was inactive.
As to `O=C(O)C1(c2ccc3c(c2)OC[C@H](Cc2ccc(-c4ccccc4)cc2)[C@H]3O)CCCC1`, the result in experiment [1], in experiment [2], in [3], in experiment [4] and in experiment [5] was inactive. In addition, the AC50 in experiment [6] was 105 µM (active); in [7] it was 112 µM (active); in experiment [8], 118 µM (active); in experiment [9], 86.9 µM (active).
Turning to `O=C(N[C@H]1CN2CCC1CC2)c1ccc2c(c1)OCCO2`, the compound was called inactive in experiment [1], in experiment [2], in experiment [3], in [4], in experiment [5] and in experiment [6]. For the same compound, the compound was called inactive in experiment [7], in experiment [8] and in experiment [9].
Turning to `CN(C)C(=S)S`, the half-maximal activity concentration (AC50) is 19.8 µM (active) in experiment [1], 0.183 µM (active) in experiment [3], 0.0391 µM (active) in experiment [8] and 0.238 µM (active) in experiment [9]. The result in [2], in [4], in experiment [5], in [6] and in experiment [7] was inactive.
With `OCCN(CCO)CCO`, the call in [1], in [2], in experiment [3], in experiment [4], in experiment [5] and in [6] was inactive. For the same compound, the compound was called inactive in experiment [7], in experiment [8] and in [9].
In the case of `Clc1cccc(Cl)c1`, the call in experiment [1], in experiment [2], in experiment [3], in [4], in experiment [5] and in experiment [6] was inactive. Besides, the outcome in [7], in experiment [8] and in experiment [9] was inactive.
As to `Oc1c(Cl)cc(Cl)cc1Cl`, the compound was classed as inactive in [3], in experiment [5], in [6], in [7], in [10] and in experiment [9].
With `CCCCCCCCCCCCc1cccc(S(=O)(=O)O)c1`, the outcome in experiment [1], in [2], in [3], in experiment [4], in [5] and in experiment [6] was inactive. The compound was classed as inactive in experiment [7], in experiment [8] and in experiment [9].
On to `N#Cc1cccnc1`, for which the compound was called inactive in [1], in experiment [2], in experiment [3], in experiment [4], in experiment [5] and in experiment [6]. The compound was classed as inactive in [7], in experiment [8] and in [9].
Regarding `Cc1cc(C)cc(C)c1`, the call in experiment [1], in [2], in experiment [3], in [4], in experiment [5] and in [6] was inactive. In addition, the outcome in experiment [7], in [8] and in experiment [9] was inactive.
Turning to `COc1ccccc1N`, the outcome in experiment [1], in experiment [2], in [3], in experiment [4], in [5] and in experiment [7] was inactive. In addition, the compound was classed as inactive in experiment [8] and in [9]. For the same compound, the concentration at half-maximal activity (AC50) in experiment [6] was 29.3 µM (active).

Usually AC50 stands for the midpoint of the concentration-response curve, whichever way the signal moves.
